# From publication PMC7862700, “An all-to-all approach to the identification of sequence-specific readers for epigenetic DNA modifications on cytosine”
# Key:
# Test in all cases: DAPPL (digital affinity profiling via proximity ligation, sequencing); 10 mM Tris-HCl pH 7.5, 50 mM NaCl, 1 mM DTT, 4% glycerol, room temperature, 30 min; GST-TFs on glutathione beads, 16-mer random dsDNA library, 0.1% formaldehyde crosslink after washing; high values mean tight binding
# Settings in all cases: protein: recombinant; tags: N-terminal GST; dsDNA, one strand shown
# FLI1 = target: T1, FLI1 (Homo sapiens, UniProt Q01543 1-452)
# T1 sequence: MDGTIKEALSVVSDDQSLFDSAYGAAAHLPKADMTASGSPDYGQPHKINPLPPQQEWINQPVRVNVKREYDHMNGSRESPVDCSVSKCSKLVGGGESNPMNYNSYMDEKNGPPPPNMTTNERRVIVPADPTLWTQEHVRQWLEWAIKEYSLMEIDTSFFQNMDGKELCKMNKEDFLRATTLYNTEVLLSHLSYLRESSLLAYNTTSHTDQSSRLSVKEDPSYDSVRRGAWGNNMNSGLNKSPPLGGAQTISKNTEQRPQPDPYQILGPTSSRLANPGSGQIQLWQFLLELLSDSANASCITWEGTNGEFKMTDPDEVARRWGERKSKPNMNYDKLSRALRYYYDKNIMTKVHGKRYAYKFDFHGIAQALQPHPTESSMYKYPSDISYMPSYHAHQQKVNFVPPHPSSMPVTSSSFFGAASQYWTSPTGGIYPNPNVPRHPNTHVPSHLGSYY
# Outline: (§1)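 Sequencing on an Illumina NextSeq500 followed washing, crosslinking with 0.1% formaldehyde, proximity ligation (BsaI/T4 ligase, 1 h, 37 °C) and PCR amplification of pools that had been incubated for 30 min at room temperature with 200 nmole of a random double-stranded 16-mer DNA library in Tris/NaCl/DTT/glycerol buffer. Each pool held DNA-barcoded human transcription factors, expressed in yeast as GST fusions and captured on glutathione beads, plus a tag-only sample. Binding signal is a hexamer's read frequency for a factor divided by its frequency in the tag-only sample.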
# ELK1 = target: T2, ELK1 (Homo sapiens, UniProt P19419 1-428)
# T2 sequence: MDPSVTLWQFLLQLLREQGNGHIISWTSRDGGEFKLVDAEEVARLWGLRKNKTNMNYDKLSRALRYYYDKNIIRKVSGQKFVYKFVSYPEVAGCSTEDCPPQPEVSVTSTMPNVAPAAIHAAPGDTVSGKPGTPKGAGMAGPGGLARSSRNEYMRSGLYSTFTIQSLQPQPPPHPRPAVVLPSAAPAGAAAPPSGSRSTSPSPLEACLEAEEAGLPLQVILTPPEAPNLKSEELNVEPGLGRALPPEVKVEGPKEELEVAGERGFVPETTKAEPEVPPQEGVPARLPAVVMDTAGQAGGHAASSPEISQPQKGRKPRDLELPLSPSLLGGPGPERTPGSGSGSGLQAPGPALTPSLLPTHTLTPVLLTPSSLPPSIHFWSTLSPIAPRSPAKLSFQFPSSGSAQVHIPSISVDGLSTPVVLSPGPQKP
# Outline: as §1
# GABPA = target: T3, GABPA (Homo sapiens, UniProt Q06546 1-454)
# T3 sequence: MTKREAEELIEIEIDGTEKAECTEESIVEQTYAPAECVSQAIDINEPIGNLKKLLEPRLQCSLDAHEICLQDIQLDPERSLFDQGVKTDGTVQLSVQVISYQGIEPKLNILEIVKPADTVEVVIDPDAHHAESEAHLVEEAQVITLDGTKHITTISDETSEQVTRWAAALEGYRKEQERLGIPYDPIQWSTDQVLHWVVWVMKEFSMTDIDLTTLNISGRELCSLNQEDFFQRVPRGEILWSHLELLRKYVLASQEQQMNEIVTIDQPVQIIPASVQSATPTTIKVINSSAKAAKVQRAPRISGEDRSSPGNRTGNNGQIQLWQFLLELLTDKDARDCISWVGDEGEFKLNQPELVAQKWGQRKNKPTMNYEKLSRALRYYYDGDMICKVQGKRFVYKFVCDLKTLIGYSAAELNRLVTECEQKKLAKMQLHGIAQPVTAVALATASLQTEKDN
# Outline: as §1
# ERG = target: T4, ERG (Homo sapiens, UniProt P11308 1-479)
# T4 sequence: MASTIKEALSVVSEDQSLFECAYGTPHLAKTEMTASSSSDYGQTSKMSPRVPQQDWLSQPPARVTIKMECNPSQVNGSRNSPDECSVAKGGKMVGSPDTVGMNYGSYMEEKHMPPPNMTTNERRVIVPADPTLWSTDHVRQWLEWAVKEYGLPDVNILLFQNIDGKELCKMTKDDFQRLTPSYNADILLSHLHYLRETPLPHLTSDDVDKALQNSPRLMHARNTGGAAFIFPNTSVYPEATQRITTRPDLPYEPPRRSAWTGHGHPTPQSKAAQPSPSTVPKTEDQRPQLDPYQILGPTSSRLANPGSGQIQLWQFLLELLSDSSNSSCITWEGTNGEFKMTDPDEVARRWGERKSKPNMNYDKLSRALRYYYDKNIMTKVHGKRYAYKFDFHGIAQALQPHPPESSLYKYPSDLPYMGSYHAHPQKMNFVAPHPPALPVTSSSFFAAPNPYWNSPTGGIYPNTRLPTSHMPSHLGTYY
# Outline: as §1
# ELF1 = ELF1 (Homo sapiens, UniProt P32519 1-619)
# Outline: as §1
# EHF = target: T5, EHF (Homo sapiens, UniProt Q9NZC4 1-300)
# T5 sequence: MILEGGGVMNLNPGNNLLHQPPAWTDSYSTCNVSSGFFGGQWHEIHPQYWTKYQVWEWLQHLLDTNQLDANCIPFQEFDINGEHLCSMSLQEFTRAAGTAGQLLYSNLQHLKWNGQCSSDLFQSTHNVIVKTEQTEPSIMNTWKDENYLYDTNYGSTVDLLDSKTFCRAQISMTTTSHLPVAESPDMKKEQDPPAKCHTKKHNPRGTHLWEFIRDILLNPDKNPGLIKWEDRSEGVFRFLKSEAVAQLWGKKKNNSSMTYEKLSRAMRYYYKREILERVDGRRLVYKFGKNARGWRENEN
# Outline: as §1
# SPI1 = SPI1 (Homo sapiens, UniProt P17947 1-270)
# Outline: as §1
# SPIB = SPIB (Homo sapiens, UniProt Q01892 1-262)
# Outline: as §1
# ELK3 = target: T6, ELK3 (Homo sapiens, UniProt P41970 1-407)
# T6 sequence: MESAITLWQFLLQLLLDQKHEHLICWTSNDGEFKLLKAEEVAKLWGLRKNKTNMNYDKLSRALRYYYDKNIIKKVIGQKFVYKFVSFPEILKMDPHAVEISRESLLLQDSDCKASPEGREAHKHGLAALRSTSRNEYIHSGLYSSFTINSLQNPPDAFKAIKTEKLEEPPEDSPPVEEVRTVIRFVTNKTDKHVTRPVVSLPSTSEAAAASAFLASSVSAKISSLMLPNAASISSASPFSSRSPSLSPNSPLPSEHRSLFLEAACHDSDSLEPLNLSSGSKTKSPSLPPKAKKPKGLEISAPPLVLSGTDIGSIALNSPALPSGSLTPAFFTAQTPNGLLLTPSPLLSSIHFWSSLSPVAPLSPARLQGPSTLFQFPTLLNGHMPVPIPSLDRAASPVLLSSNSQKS
# Outline: as §1
# FEV = target: T7, FEV (Homo sapiens, UniProt Q99581 1-238)
# T7 sequence: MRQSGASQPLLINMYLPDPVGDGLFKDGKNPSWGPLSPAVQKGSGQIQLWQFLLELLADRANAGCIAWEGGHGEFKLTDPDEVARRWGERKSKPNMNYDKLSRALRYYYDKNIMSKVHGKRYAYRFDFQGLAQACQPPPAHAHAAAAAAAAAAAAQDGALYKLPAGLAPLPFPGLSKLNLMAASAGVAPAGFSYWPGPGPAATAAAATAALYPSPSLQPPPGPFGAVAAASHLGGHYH
# Outline: as §1
# ETV5 = ETV5 (Homo sapiens, UniProt P41161 1-510)
# Outline: as §1
# SPIC = target: T8, SPIC (Homo sapiens, UniProt Q8N5J4 1-248)
# T8 sequence: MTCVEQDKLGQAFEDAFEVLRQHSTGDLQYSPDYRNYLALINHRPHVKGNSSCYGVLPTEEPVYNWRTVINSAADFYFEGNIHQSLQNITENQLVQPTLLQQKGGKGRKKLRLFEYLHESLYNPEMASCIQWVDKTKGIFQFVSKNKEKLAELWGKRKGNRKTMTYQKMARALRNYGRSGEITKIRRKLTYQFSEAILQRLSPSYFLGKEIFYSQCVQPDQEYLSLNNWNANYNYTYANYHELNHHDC
# Outline: as §1
# ELF4 = ELF4 (Homo sapiens, UniProt Q99607 1-663)
# Outline: as §1
# ELK4 = target: T9, ELK4 (Homo sapiens, UniProt P28324-2 1-405)
# T9 sequence: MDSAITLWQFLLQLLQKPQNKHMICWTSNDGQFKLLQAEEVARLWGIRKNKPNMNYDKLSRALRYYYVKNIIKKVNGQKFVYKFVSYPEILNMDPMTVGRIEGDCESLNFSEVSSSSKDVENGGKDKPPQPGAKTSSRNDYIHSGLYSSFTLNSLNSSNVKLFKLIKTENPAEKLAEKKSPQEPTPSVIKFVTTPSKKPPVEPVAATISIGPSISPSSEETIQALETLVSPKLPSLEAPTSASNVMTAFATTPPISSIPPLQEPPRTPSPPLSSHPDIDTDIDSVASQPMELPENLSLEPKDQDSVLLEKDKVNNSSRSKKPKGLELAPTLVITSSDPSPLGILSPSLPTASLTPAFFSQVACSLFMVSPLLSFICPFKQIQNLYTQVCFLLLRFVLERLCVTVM
# Outline: as §1
# ETV2 = target: T10, ETV2 (Homo sapiens, UniProt O00321 1-342)
# T10 sequence: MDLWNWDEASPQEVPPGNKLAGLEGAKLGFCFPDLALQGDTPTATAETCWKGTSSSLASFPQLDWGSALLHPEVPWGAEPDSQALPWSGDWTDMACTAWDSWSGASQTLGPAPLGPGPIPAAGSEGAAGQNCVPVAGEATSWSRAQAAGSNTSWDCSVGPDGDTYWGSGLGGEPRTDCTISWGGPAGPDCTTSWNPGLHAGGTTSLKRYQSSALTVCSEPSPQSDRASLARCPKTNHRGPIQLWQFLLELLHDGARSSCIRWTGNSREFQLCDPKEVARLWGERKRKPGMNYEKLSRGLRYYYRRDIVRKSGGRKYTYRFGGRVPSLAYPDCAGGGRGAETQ
# Outline: as §1
# ELF3 = target: T11, ELF3 (Homo sapiens, UniProt P78545 1-371)
# T11 sequence: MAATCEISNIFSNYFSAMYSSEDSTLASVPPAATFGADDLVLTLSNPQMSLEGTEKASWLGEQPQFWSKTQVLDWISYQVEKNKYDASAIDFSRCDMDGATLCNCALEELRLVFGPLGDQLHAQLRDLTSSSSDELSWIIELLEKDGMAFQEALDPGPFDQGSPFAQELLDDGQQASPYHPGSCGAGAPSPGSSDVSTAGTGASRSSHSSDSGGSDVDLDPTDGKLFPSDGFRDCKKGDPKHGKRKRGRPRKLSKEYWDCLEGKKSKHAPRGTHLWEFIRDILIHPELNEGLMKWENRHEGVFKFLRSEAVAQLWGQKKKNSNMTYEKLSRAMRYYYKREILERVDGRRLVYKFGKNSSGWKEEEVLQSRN
# Outline: as §1
# ETV1 = ETV1 (Homo sapiens, UniProt P50549 1-477)
# Outline: as §1
# SPIB, sequence (Q01892 whole entry): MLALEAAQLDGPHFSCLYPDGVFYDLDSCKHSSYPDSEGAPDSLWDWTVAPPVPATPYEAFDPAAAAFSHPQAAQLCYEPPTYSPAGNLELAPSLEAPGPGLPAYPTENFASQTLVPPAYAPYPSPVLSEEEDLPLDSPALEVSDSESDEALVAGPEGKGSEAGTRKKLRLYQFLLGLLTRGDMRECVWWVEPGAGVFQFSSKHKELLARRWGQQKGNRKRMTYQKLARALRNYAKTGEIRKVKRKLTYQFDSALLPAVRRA
# ELF4, sequence (Q99607 whole entry): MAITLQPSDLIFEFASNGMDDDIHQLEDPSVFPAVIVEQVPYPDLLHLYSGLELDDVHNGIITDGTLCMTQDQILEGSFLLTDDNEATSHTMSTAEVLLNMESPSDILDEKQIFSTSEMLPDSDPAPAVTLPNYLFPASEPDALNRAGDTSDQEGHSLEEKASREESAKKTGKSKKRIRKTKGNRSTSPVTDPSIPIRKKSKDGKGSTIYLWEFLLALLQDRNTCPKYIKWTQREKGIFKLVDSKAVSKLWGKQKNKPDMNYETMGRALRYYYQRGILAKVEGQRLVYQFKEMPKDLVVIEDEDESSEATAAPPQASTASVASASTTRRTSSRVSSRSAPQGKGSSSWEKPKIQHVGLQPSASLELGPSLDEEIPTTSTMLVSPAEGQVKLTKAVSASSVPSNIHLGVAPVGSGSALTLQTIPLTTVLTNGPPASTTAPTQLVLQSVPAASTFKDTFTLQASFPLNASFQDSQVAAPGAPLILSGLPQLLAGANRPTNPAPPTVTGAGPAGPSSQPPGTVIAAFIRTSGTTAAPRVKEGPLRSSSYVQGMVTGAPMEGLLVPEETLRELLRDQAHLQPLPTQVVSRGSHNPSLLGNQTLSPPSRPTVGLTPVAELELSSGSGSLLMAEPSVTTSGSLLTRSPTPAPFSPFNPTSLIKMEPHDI
# ETV1, sequence (P50549 whole entry): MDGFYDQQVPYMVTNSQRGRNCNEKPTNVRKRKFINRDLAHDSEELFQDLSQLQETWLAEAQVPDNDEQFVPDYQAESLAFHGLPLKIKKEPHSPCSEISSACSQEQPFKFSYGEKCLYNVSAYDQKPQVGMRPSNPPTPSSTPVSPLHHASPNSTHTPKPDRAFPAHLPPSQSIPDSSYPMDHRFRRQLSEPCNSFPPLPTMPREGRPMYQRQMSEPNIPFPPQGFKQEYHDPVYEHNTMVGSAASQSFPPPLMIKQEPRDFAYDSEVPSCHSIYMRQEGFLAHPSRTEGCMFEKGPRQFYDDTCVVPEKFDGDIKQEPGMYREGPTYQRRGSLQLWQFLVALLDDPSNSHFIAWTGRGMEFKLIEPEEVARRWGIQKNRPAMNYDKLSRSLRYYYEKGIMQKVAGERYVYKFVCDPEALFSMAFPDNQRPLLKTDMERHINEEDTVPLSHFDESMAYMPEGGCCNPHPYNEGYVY
# ETV5, sequence (P41161 whole entry): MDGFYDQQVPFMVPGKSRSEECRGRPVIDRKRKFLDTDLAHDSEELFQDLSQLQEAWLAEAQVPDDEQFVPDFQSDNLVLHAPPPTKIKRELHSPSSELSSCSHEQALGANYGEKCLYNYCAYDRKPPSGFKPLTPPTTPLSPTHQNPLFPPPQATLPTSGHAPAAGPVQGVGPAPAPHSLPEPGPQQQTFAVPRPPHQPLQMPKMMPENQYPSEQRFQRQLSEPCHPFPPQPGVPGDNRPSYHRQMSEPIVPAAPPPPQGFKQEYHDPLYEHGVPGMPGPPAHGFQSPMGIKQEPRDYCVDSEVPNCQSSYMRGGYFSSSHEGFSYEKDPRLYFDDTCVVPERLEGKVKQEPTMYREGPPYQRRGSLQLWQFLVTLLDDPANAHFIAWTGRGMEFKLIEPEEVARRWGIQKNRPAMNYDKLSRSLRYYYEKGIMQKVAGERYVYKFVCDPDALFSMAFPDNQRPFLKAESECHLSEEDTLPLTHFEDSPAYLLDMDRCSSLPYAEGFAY
# ELF1, sequence (P32519 whole entry): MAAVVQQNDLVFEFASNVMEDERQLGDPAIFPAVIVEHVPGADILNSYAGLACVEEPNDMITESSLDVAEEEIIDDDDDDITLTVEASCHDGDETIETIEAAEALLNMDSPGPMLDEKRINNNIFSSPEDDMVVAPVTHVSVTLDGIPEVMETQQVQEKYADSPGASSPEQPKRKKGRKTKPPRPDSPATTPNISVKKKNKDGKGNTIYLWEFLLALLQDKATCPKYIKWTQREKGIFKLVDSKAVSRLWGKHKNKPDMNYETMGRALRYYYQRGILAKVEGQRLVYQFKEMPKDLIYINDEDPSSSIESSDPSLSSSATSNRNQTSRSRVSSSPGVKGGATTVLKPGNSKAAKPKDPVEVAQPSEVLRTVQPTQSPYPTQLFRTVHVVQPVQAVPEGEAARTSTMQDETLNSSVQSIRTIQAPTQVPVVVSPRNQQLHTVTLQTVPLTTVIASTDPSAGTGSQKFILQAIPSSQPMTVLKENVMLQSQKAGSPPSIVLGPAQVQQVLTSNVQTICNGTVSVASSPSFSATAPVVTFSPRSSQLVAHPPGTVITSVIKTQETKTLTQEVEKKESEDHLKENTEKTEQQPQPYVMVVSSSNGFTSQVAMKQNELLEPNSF
sequence,measurement,setting,value
GGATGC,binding signal,FLI1,"1.11 fold enrichment (6-mer frequency, TF over GST control)"
same,binding signal,ELK1,"1.06 fold enrichment (6-mer frequency, TF over GST control)"
same,binding signal,GABPA,"1.1 fold enrichment (6-mer frequency, TF over GST control)"
same,binding signal,ERG,"1.16 fold enrichment (6-mer frequency, TF over GST control)"
same,binding signal,ELF1,"1 fold enrichment (6-mer frequency, TF over GST control)"
same,binding signal,EHF,"1.24 fold enrichment (6-mer frequency, TF over GST control)"
same,binding signal,SPI1,"1.11 fold enrichment (6-mer frequency, TF over GST control)"
same,binding signal,SPIB,"1.28 fold enrichment (6-mer frequency, TF over GST control)"
same,binding signal,ELK3,"1.23 fold enrichment (6-mer frequency, TF over GST control)"
same,binding signal,FEV,"1.29 fold enrichment (6-mer frequency, TF over GST control)"
same,binding signal,ETV5,"1.27 fold enrichment (6-mer frequency, TF over GST control)"
same,binding signal,SPIC,"1.2 fold enrichment (6-mer frequency, TF over GST control)"
same,binding signal,ELF4,"1.09 fold enrichment (6-mer frequency, TF over GST control)"
same,binding signal,ELK4,"1.13 fold enrichment (6-mer frequency, TF over GST control)"
same,binding signal,ETV2,"1.06 fold enrichment (6-mer frequency, TF over GST control)"
same,binding signal,ELF3,"1.13 fold enrichment (6-mer frequency, TF over GST control)"
same,binding signal,ETV1,"1.2 fold enrichment (6-mer frequency, TF over GST control)"
